An excerpt weighted towards active compounds, which were near 19% of everything screened.
S-ASM inh: blocks human secretory acid sphingomyelinase; P17405; placental ASM, HMU-PC fluorogenic substrate, 60 min; Potency, µM (top dose mostly 57.5 µM), for the others: top-dose activity change, negative = inhibition, most hits filed as inhibitors; actives 0.006% (n = 340,000); note: potency is the fitted concentration of half-maximal effect
Target sequence (P17405 47-631 limits assumed): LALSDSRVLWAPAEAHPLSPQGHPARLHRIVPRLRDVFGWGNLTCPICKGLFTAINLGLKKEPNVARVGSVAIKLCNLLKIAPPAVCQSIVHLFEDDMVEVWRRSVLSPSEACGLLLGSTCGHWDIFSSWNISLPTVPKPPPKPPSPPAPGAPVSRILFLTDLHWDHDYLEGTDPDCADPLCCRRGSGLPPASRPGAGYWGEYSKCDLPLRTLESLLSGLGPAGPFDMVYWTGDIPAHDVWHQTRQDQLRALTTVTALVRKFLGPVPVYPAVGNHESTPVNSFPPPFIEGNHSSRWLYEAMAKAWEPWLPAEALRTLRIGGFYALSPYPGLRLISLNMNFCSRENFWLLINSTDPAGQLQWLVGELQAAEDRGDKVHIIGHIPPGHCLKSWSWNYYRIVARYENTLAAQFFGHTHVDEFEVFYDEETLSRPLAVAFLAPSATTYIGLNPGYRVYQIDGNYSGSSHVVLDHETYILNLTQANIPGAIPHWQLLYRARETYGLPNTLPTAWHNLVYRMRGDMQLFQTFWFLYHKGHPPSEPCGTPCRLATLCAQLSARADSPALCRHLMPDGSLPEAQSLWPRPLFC
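qHTS format. ASM enzyme prepared from human placenta hydrolyses the fluorogenic substrate HMU-PC0 (9 uM final) over 60 min at 37 °C after a 10 min compound preincubation.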
DT40 TDP1 no CPT: qHTS for Inhibitors of human tyrosyl-DNA phosphodiesterase 1 (TDP1): qHTS in cells in absence of CPT | Potency, µM (highest dose often 46.2 µM), inactives show at the highest dose activity change, negative = growth inhibition, actives largely listed as inhibitors | DT40 Tdp1-/- hTDP1 cells, no CPT, ATP luminescence, 48 h | actives 15% (n = 420,000); note: potency is the fitted concentration of half-maximal effect; % is set by controls: 0 for no effect and ±100 for the full control effect; nearly all actives have a fitted effect of over 55% in size
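Cells were dispensed at 400 per well, compounds added by pin tool, plates incubated ≥48 hr at 37 °C, then CellTiter-Glo added for 30 min at room temperature before luminescence reading. Line: DT40 Tdp1-/- complemented with hTDP1; camptothecin omitted.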
TGFb inhibitor: inhibitors of TGF-b signaling. HepG2 CAGA-GFP TGF-b/SMAD3 reporter, GFP fluorescence, 18 h; TGF-beta stimulated, 500 pg/mL final. Potency, µM (doses to about 46.1 µM), for the others: top-dose activity, negative = inhibition, hits mostly inhibitors. actives 1.2% (n = 410,000). AID 588855; note: potency is the fitted concentration of half-maximal effect; % is set by controls: 0 for no effect and ±100 for the full control effect; nearly all actives have a fitted effect of over 65% in size
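Smad-responsive CAGA-GFP expression was quantified in HEPG2 cells exposed to compounds and 500 pg/mL final TGF-beta for 18 h at 37 degrees C; unstimulated wells defined full inhibition.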
HepG2 viability: counter-screen for TGF-b inhibitors: cytotoxicity in HepG2 cells. HepG2 CAGA-GFP viability, ATP luminescence, 18 h. Potency, µM (titrated, usually from 46.1 µM), inactives show at the top dose activity change, negative = cytotoxicity, actives largely listed as cytotoxic. actives 0.76% (n = 410,000). AID 588856; note: potency is the fitted concentration of half-maximal effect
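CellTiter-Glo luminescence gave cytotoxicity after 18 hours at 37 degrees C. The cells were HepG2 CAGA-GFP in 1% FBS DMEM, stimulated with 500 pg/mL TGF-beta after compound addition. %Activity was normalised to no-cell wells (complete cell-killing) and DMSO (no toxicity), and curves were fitted and classified.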
DT40 TDP1 CPT: DT40-hTDP1 cell growth loss with CPT; chicken DT40 Tdp1-/-;hTDP1 cells + 20 nM CPT, ATP luminescence, 48 h; Potency, µM (titrated, usually from 46.2 µM), without a hit: at the top dose activity change, negative = growth inhibition, most hits filed as inhibitors; actives 12% (n = 420,000); note: potency is the fitted concentration of half-maximal effect; % is set by controls: 0 for no effect and ±100 for the full control effect; nearly all actives have a fitted effect of over 55% in size
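Chicken DT40 Tdp1-/- cells complemented with human TDP1, 400 cells/well, exposed to compounds plus 20 nM camptothecin for at least 48 h at 37 C; viability read as ATP content by CellTiter-Glo luminescence.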
IL1B secr inh: blocks inflammasome-driven IL-1 beta release; THP-1 LPS/ATP IL-1B secretion, AlphaLISA, 16 h; stronger effect = lower value; activity change, % at 57.5 µM; actives 4.7% (n = 360,000); AID 743279; in the data active = activity change below about -50%; inconclusive = mostly about -30% to -49%; note: % is set by controls: 0 for no effect and ±100 for the full control effect
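THP-1 cells pretreated 1 hr with compounds (up to 57.5 uM final), then stimulated with LPS (250 ng/mL final) plus ATP (1.25 mM final); secreted IL-1B measured by AlphaLISA after 16 hr, decreased signal indicating inhibition.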
An asterisk follows results filed as active; i = inactive; u = inconclusive; x = no result shown; [ ] = remark or other dose. Unless noted, calls come from the whole dose curve; as a rule, active = well fitted curve in the direction sought with a large enough effect; inconclusive = small, poorly fitted or top-dose-only effect, or another doubt; inactive = no such curve, though single readings can be large; an effect the other way counts as inactive or inconclusive.

SMILES | S-ASM inh | DT40 TDP1 no CPT | TGFb inhibitor | HepG2 viability | DT40 TDP1 CPT | IL1B secr inh
O=S(=O)(c1cccc(-c2nnc(SCc3ccc(Cl)cc3)o2)c1)N1CCCCC1 | -4.6% | 23.1µM* | 0.1% | 5.5% | 8.2µM* | 4.7
COC(=O)[C@H]1[C@@H]2C[C@@H]3c4[nH]c5ccccc5c4CCN3C[C@H]2CC[C@H]1O | x | -23.5% | x | x | 4.8% | x
CCCCNc1ncnc2c1cnn2Cc1ccc(Cl)cc1 | -1.6% | 6.51µM* | -13.4% | -27.0% | 9.2µM* | -1.0
Cc1nn2c(N3CCOCC3)c3c(nc2c1-c1ccccc1)CCCC3 | -0.2% | u | -18.9% | -3.8% | u | -17.6
O=S(=O)(c1ccccc1)[C@@]1(c2ccccc2)C[C@@H]2ON=C(c3cccc(Br)c3)[C@@H]2C1 | -1.3% | 3.66µM* | -2.4% | -5.6% | 4.61µM* | 58.5
CCN1CCN(c2oc(-c3ccccc3)nc2S(=O)(=O)c2ccc(C)cc2)CC1 | -2.2% | u | 18.5% | -32.1% | u | -55.7*
NC(=O)c1ccc(NC(=O)C2CCCO2)cc1 (centres undefined) | -6.0% | -1.6% | 5.0% | 1.9% | -1.4% | 8.5
CN(C)C(=O)Nc1ccccc1CC[N+](=O)[O-] | 8.5% | -12.8% | -0.5% | -5.3% | 15.2% | -64.8*
Cc1ccc(Cl)cc1N1CCN(C(=O)c2ccccc2SCC(=O)N2CCCC2)CC1 | -1.5% | 8.2µM* | u | -23.3% | 20.6µM* | -1.5
O=C(Nc1ccccc1)c1ccc(Cl)c(S(=O)(=O)Nc2ccccc2)c1 | x | u | -24.3% | -23.7% | u | x
CC(=O)c1cccc(NC(=S)NCCC2=CCCCC2)c1 | -0.7% | 14.6µM* | u | -21.2% | 16.4µM* | -15.5
CCOC(=O)[C@]12Cc3c(cc(OC)c(OC)c3OC)[C@H]1N(CCC(=O)OC)C(=O)c1cc(OC)ccc12 | x | 16.4µM* | x | x | u | -116.3*
Cc1ccc(Cl)cc1NC(=O)N1CCC(CN2CCc3ccccc3C2)CC1 | x | -12.9% | 6.1% | 1.8% | -10.7% | x
O=C(CSc1nnc(CNC(=O)c2cccs2)o1)c1ccc(Cl)cc1 | -4.2% | u | 3.8% | 4.0% | 20.6µM* | -57.6*
COc1ccccc1N1CCN(C(=O)C2CCCN(S(=O)(=O)c3ccc4c(c3)CCCN4C(C)=O)C2)CC1 (centres undefined) | -1.8% | 8.2µM* | u | -6.7% | 8.2µM* | 12.6
Cc1cc(C)cc(-n2ccn(CC(=O)Nc3ccccc3C(F)(F)F)c(=O)c2=O)c1 | x | 2.9% | -20.3% | -10.8% | 2.6% | x
C=C1CCN(C(CC(C)C)C(=O)Nc2nc3ccc(Cl)cc3s2)S(=O)(=O)c2ccccc21 (centres undefined) | x | x | u | -2.5% | x | x
C/C(=N\NC(=O)c1nnn(-c2nonc2N)c1CSc1ccc(C)cc1)c1ccco1 | -1.4% | 2.9% | -1.5% | -17.1% | -23.0% | 0.0
Cc1nn(-c2ccccc2)c2c1N(CC(=O)N1CCN(c3ccc(F)cc3)CC1)C(=O)CS2 | x | 20.6µM* | -12.5% | -1.7% | u | x
CCCCNc1c(-c2ccc(SC(C)CC)c(OC)c2)nc2ccc(Cl)cn12 (centres undefined) | 235.5% | 20.6µM* | u | -5.3% | 25.9µM* | -68.3*
O=C(CN1CCN(c2ccccc2O)CC1)Nc1cc(S(=O)(=O)N2CCCC2)ccc1Cl | 1.1% | u | u | -16.4% | 16.4µM* | u
O=C(OCc1nnc(-c2ccccc2)o1)c1cccc(S(=O)(=O)N2CCOCC2)c1 | -0.3% | -14.4% | 5.9% | 31.0% | -0.3% | -17.8
COc1ccc(NC(=O)C(Cc2ccccc2)NS(=O)(=O)c2ccc(Br)s2)cc1OC (centres undefined) | x | u | -21.2% | -37.7% | u | x
Cn1c(NCc2ccccc2F)nc2ccccc21 | x | u | u | -16.1% | -25.3% | x
CC(C)(C)C1CCc2c(C(=O)N/N=C/c3cccs3)csc2C1 (centres undefined) | -4.3% | u | -0.8% | -2.9% | 14.1µM* | -1.4
SMILES | S-ASM inh | DT40 TDP1 no CPT | TGFb inhibitor | HepG2 viability | DT40 TDP1 CPT | IL1B secr inh
O=C(N/N=C/c1ccc(O)cc1)NC12CC3CC(CC(C3)C1)C2 | -1.1% | -28.4% | -1.8% | -29.9% | -0.5% | -73.7*
C=C(C)Cn1c(C2CC(=O)N(Cc3ccccc3)C2)nc2ccccc21 (centres undefined) | 4.1% | u | u | -3.0% | u | -20.7
Cc1ccc(NC(=O)c2cc3c(s2)CCCC3)cc1 | -8.2% | -30.0% | -0.1% | -7.5% | u | -53.3*
COCCN(C(=S)Nc1cc(C)cc(C)c1)C(C)c1cccs1 (centres undefined) | 5.8% | u | -18.9% | -29.4% | 18.4µM* | -9.6
COc1ccc(OCCCC(=O)NNC(=O)c2ccncc2)cc1 | x | 4.3% | -18.1% | -5.1% | 9.8% | 10.4
O=C(NC(c1ccc(Cl)cc1)c1ccccn1)C1CCN(CCOc2ccc(Cl)cc2Cl)CC1 (centres undefined) | x | 18.4µM* | u | -104.0% | u | -7.1
Cc1ccc(C)c(NC(=O)Cn2cc(S(=O)(=O)Cc3cccc(Cl)c3)c3ccccc32)c1 | x | u | 0.0% | -6.9% | 16.4µM* | x
COc1ccc(S(=O)(=O)N2CCOCC2)cc1NC(=O)/C=C/c1ccccc1 | -2.1% | -18.7% | -3.3% | -0.7% | -21.8% | -51.5*
COC(=O)c1ccccc1NC(=O)CSc1nc(-c2ccco2)cc(C(F)(F)F)n1 | -10.5% | 4.61µM* | 1.7% | -2.6% | 4.11µM* | 43.1
CCOC(=O)c1ccc(-c2ccc(/C=N/NC(=O)CN(c3ccccc3Cl)S(C)(=O)=O)o2)cc1 | i | 23.1µM* | 5.3% | 0.2% | u | -8.6
COC(=O)[C@@H]1CCCN1Cc1ccc2c(c1)CN(Cc1ccc3c(c1)OCCO3)CCO2 | x | -13.3% | x | x | 16.1%[9.04 µM] | x
NNC(=O)c1oc2nc(-c3ccco3)cc(-c3ccco3)c2c1N | 5.8% | u | -20.2% | 6.5% | u | -53.3*
COc1ccc(C(=O)CSC2=C(C#N)C3(CCCCC3)C(C#N)=C(N)N2)cc1 | -10.1% | 15.8µM* | -13.2% | -12.9% | u | -11.6

High-throughput results: PubChem BioAssay, National Center for Advancing Translational Sciences (NCATS)
